# High-throughput results as filed in PubChem.
# Exocytosis inh: blocks lytic granule exocytosis; TALL-104 LAMP-1 surface exposure, flow cytometry; cells stimulated with thapsigargin and PMA; 360,000 tested, 0.66% active; AID 651702; inhibition, % at 10 µM;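 active = inhibition above about 55%, limit read from the data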
# IDE inh: inhibitors of human insulin-degrading enzyme in cells; 320,000 tested, 0.41% active; HEK cells, FAbetaB cleavage, fluorescence polarization; inhibition, % at 5.59 µM; P14735;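 active = percent inhibition above the average of all tested compounds plus 3 SD, set per screening campaign, cut at about 16% in these data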;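 note: IDE supplied by intact live HEK cells; FP after avidin binding of uncleaved biotin substrate so inhibition keeps polarization high; 0% = DMSO wells and 100% = 60 µM reference IDE inhibitor Ii1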
# PP5 inh: PP5 (human) phosphatase inhibition; inhibition, % at 6.7 µM; purified PP5c, OMFP substrate fluorescence; P53041; 320,000 tested, 0.18% active;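 active = inhibition above the campaign's mean inhibition across all tested compounds plus 3 SD, cut at about 9.5% in these data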;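 note: 0% = DMSO only and 100% = 100 µM cantharidin control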
# IDE act: IDE (human) activation, cell-based; AID 493087; 340,000 tested, 0.073% active; activation, % at 5.96 µM; P14735; HEK cells, FAbeta-B cleavage, fluorescence polarization; 0% vehicle, 100% cell-free pure enzyme wells;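 active = activation above the mean of all tested compounds plus 3 SD, set per screening campaign, cut at about 17% in these data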
# SKKanGAS inh: SKKanGAS growth inhibition | S. pyogenes SKKanGAS, kanamycin growth, BacTiter-Glo, 6 h | AID 1662 | 300,000 tested, 1.3% active | inhibition, % at 7.5 µM;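 active = mean replicate score, as percent of positive control median, at least 50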;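 note: strain carries kanamycin resistance gene driven by streptokinase promoter and grows in 40 µg/ml kanamycin; loss of luminescence reflects streptokinase promoter inhibition or plain growth inhibition; 0% = median of DMSO wells and 100% = positive control at its reference dose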
# PP1 counter: counter-screen for PP5 inhibitors: inhibitors of human PP1-alpha. P62136. purified PP1alpha, OMFP fluorescence. inhibition, % at 6.7 µM. 320,000 tested, 0.9% active. AID 2235;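 active = inhibition above the mean inhibition of all tested compounds plus 3 SD, computed separately for each screening campaign, cut at about 15% in these data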
# Target sequence (P62136 whole entry, looked up): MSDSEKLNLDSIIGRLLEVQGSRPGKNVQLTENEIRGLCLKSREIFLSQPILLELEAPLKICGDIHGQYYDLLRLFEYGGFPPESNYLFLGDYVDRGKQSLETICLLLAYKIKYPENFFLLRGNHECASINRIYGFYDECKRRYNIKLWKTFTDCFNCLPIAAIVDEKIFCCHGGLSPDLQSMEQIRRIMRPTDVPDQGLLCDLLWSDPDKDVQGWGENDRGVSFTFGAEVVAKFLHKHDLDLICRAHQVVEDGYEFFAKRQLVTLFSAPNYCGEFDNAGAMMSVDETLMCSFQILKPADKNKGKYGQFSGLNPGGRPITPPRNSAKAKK
# Granule exo CP1: blocks lytic granule exocytosis | 1,500 tested, 11% active | TALL-104 cells, LAMP-1 externalization, flow cytometry; stimulated with PMA plus thapsigargin | AID 651954 | inhibition, % at 10 µM | shares compounds with Exocytosis inh; in the data active = inhibition above about 60%;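 note: 0% = stimulated vehicle wells and 100% = unstimulated wells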
# An asterisk follows results filed as active; . = no result given. Hits are enriched below; roughly 2.8% of the tested compounds scored in any of these assays.
SMILES,Exocytosis inh,IDE inh,PP5 inh,IDE act,SKKanGAS inh,PP1 counter,Granule exo CP1
CC(Cc1ccccc1)NCC(=O)Nc1cc(N(C)C)nc2ccccc12 (stereo not drawn),62*,-7,2,.,4,-2,-14
COC(=O)c1ccc(NC(=O)CSc2nc3ccc(N4C(=O)C5C6C=CC(C6)C5C4=O)cc3s2)cc1 (stereo not drawn),81*,4,3,-1,32,8,85*
CCOC(=O)[C@]12Cc3cc(C)ccc3[C@H]1N(Cc1ccccc1)C(=O)c1cc(OC)ccc12,12,.,.,.,.,.,.
COCCCn1c(N)c(C(=O)OCCOC)c2nc3ccccc3nc21,-1,3,2,1,10,1,.
CCOC(=O)[C@]12Cc3ccc(C)cc3[C@H]1N(C1CCCCC1)C(=O)c1cc(OC)ccc12,84*,.,.,.,.,.,23
CCCN1CCc2cccc3c2[C@H]1Cc1ccc(O)c(O)c1-3,101*,1,3,-21,4,1,27
Cc1ccc(CN2Cc3ccc(Br)cc3-n3nncc3C2)cc1,-3,.,.,.,.,.,.
CN1CCC(O)(c2cccs2)C(C(=O)c2cccs2)C1 (stereo not drawn),75*,-2,-2,3,-2,-4,-11
COc1ccc2c(c1)C13CCN4CC5=CCOC6CC(=O)N2C1C6C5CC43 (stereo not drawn),-2,.,.,.,.,.,.
CCCCCCn1c(=O)c(C(=O)Nc2cccc(C)n2)c(O)c2ccccc21,-6,1,2,6,-3,-1,.
CCOC(=O)[C@]12Cc3cc(Cl)ccc3[C@H]1N(Cc1ccccc1)C(=O)c1ccccc12,87*,.,.,2,.,.,-3
CCOC(=O)[C@]12Cc3cc(C)ccc3[C@H]1N(C1CCCCC1)C(=O)c1ccccc12,60*,.,.,.,.,.,9
O=C1NCN(c2ccccc2)C12CCN(C(c1ccnc3ccccc13)c1nnnn1-c1ccc3c(c1)OCCO3)CC2 (stereo not drawn),-5,.,.,.,.,.,.
CN(C(=O)Oc1cccc2cccnc12)c1ccccc1,-3,-2,5,5,1,-2,.
CC(CC(C)(C)N1CC1)=NNC(=O)Nc1cccc2ccccc12,-8,.,.,3,.,.,.
CCOC(=O)[C@]12Cc3cc(Cl)ccc3[C@H]1N(C1CCCCC1)C(=O)c1cc(OC)ccc12,100*,.,.,.,.,.,92*
Cc1cccc(NP(=O)(Oc2ccccc2)Oc2ccccc2)c1C,58*,0,7,-4,7,6,-11
CN1CCN2c3ccc(N)cc3CC3(C(=O)NC(=O)NC3=O)C2C1 (stereo not drawn),-3,.,.,.,-15,.,.
NNCc1ccccc1,0,.,.,8,.,.,.
CCCCCCn1c(=O)c(C(=O)Nc2nnc(C)s2)c(O)c2ccccc21,.,3,5,.,-6,-4,.
COc1ccc(CC(=O)N(CCN(C)C)CC2CCCN(Cc3ccccc3F)C2)cc1 (stereo not drawn),63*,-2,-2,1,-3,-5,-12
CCOC(=O)[C@]12Cc3c(cc(OC)c(OC)c3OC)[C@H]1N(C1CCCCC1)C(=O)c1ccccc12,63*,.,.,.,.,.,6
